Mtb MenB inh: inhibitors of Mycobacterium tuberculosis MenB enzyme; P9WNP5; MenB enzyme assay, absorbance read-out; inhibition, % (no concentration beside the values); 0.43% of 100,000 active; in the data active = inhibition above about 21%, passing the limit was not always enough
Mtb MbtI inh: MbtI salicylate synthase inhibition | P9WFX0 | 0.89% of 100,000 active | inhibition, % (test concentration not listed) | purified MbtI enzyme, fluorescence intensity read-out | AID 493033; in the data active = inhibition mostly above about 56%, no sharp cut-off; inactive = mostly below about 77%
PV pol inh: poliovirus RNA polymerase inhibition; P03300; poliovirus polymerase elongation, fluorescence polarization; hits give low values; % elongation, % (compound at 16.7 µg/mL); 0.66% of 150,000 active; in the data active = % elongation below about 90%
Target sequence (P03300 1749-2209 limits assumed): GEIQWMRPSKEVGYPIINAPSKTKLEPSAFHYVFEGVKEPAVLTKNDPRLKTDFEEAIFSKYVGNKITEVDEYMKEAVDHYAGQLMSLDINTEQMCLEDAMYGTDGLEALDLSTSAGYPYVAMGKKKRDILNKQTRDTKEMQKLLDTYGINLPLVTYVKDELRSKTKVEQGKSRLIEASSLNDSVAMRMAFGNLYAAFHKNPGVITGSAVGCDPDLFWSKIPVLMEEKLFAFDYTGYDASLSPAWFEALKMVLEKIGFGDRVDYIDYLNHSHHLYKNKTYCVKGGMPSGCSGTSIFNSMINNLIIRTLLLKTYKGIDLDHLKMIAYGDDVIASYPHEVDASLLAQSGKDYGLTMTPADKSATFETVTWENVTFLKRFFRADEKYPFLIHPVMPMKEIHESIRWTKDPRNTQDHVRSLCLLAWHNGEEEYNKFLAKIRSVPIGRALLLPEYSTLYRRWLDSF
Numbers without * were called inactive; x = not tested or not shown. This is a sample that favours compounds with a hit; in the whole collection about 1.5% have one here.

SMILES	Mtb MenB inh	Mtb MbtI inh	PV pol inh
COC(=O)c1[nH]n(-c2c(C)cccc2Cl)c(=O)c1N=O	-50	-11	103
O=C(NCCN1CCN(c2ccccc2)CC1)c1ccc2nc3ccc(Cl)cc3c(=O)n2c1	-14	16	102
CC1CCCN(S(=O)(=O)c2ccc(S(=O)(=O)N3CCN(C=O)CC3)cc2)C1 (stereo not given)	-7	7	104
CCn1c(-c2cc(OC)ccc2OC)csc1=Nc1ccc(O)cc1	-37	66*	87*
C[n+]1c(CF)sc2ccccc21	x	97*	98
CCn1c(COc2ccc(C)cc2)nnc1SCC(=O)N1CCCc2ccccc21	23	1	99
N#CCc1ccc(OCc2cc(C(F)(F)F)cc(C(F)(F)F)c2)cc1	-14	-15	109
CCNc1c(NC(=O)Nc2ccc(CC)cc2)c(=O)oc2ccccc12	-22	18	102
O=c1[nH]c(Nc2ccccc2)cc2ccccc12	-17	65	76*
O=C(O)C1C2C=CC(C2)C1C(=O)N1CCN(Cc2ccccc2)CC1 (stereo not given)	-28	-1	80*
CCOC(=O)c1c(N)sc(=S)c2c1CCC2	-40	6	98
N#CSc1ccc(NCCO)cc1C(F)(F)F	-31	58*	103
Cc1ccc(C(=O)CC(C(=O)O)N2CCN(C)CC2)cc1 (stereo not given)	31*	x	104
Nc1c(-c2ccccc2)nc2ccccn12	3	108	102
CN(C)c1ccc(CNC(=O)C(NS(=O)(=O)c2ccc3c(c2)CCC(=O)N3)c2ccccc2)cc1 (stereo not given)	-22	0	102
CCN(CC)c1ncnc2sc(C)c(C)c12	x	0	100
COc1ccc(NC(=O)CCc2c(C)nc3nc(CNC(=O)OC(C)(C)C)nn3c2C)cc1OC	x	x	107
Clc1ccccc1-c1nc(C2CCCCC2)no1	x	-8	x
COC(=O)c1ccc(NCc2cc(=O)n3ccsc3n2)cc1	4	-2	102
Cc1sc2nc(C)n(C3CCN(CC(=O)NCC4CC4)CC3)c(=O)c2c1C	-22	-2	102
CCc1ccc(N(CC)c2ncnc3c2nc2n3CCCCC2)cc1	-23	-12	105
CCn1c(=O)n(CC)c2cc(NC(=O)Cn3cnc4ccccc43)ccc21	-6	0	103
O=C(OCN1C(=O)c2ccccc2C1=O)C1CCN(S(=O)(=O)c2ccc3c(c2)OCCO3)CC1	-21	14	97
O=C1/C(=C/N2CCCCC2)SC(=S)N1c1ccc(F)cc1	-38	x	109
Cc1ccc(Cn2nnc3c(=O)[nH]c(C4CCCN(C(=O)c5ccco5)C4)nc32)cc1 (stereo not given)	6	-5	100
SMILES	Mtb MenB inh	Mtb MbtI inh	PV pol inh
CCCNC(=O)Cn1ncc2c([nH]c3ccccc32)c1=O	-31	113	103
CSC1=NSC2=NC(=O)/C(=C\c3cccs3)C(=N)N12	-61	100*	99
COC(=O)Nc1ccc(SC(F)(F)C(F)(F)C(F)(F)F)cc1	-23	15	104
CC1CCC2(C)c3[nH]c4ccccc4c3CCN2C1=O (stereo not given)	6	14	102
O=C(Nc1ccc(F)c(F)c1)c1cnn(-c2ccccc2)n1	-43	29	90*
Cc1noc(C)c1NC(=O)NCc1cc(F)cc2c1OCOC2	11	2	103
COc1cccc(C(=O)NCC(C)C)c1	-12	-1	103
CC1=NN(c2ccccc2)C(=O)/C1=C1/C(=O)N(c2ccccc2)N=C1C	-11	9	57*
O=C(O)C1C2C=CC(C2)C1C(=O)Nc1cccc(Br)c1 (stereo not given)	26*	-3	97
O=C(O)c1ccccc1CSc1nc2ccccc2[nH]1	4	56*	96
O=C(O)/C=C/C(=O)N1CCN(S(=O)(=O)c2ccccc2)CC1	-19	-8	104
c1nc(NCCc2ccsc2)c2nc3n(c2n1)CCCCC3	10	-9	102
CCOC(=O)/C(=C(/C)N)C1CC(=O)N(c2ccc(C(=O)OCC)cc2)C1=O (stereo not given)	6	-7	101
Cc1oc(C(=O)O)cc1CSc1nc2ccccc2[nH]1	2	25	100
N#C/C(=C/c1cccn1-c1ccc(Br)cc1)C(=O)NCc1ccco1	-33	19	99
CCN1CCN(CCC(=O)Nc2ccc(-c3ccccc3)cc2)CC1	x	14	100
CC(=C1C(=O)c2ccccc2C1=O)N1CCN(c2cccc(Cl)c2)CC1	-36	3	101
CSc1cccc(NC(=S)N(C)C)c1	-57	74*	99
CN1C(=O)S/C(=C\c2ccc(I)cc2)C1=O	-31	4	99
Cc1cc(N)c(N)cc1C	-17	-7	100
Cc1cc(C)cc(NC(=O)c2cc(-c3ccco3)nc3ccccc23)c1	-27	22	103
CC(C)(C)c1ccc(-c2nc(=S)[nH][nH]2)cc1	5	-50	97
CCc1ccc(S(=O)(=O)/N=C2\C=CC(=O)c3ccccc32)cc1	-41	64	74*
O=C(Cc1n[nH]c(=O)c2ccccc12)Nc1ccccc1OC(F)F	-22	-3	104
O=C(Cn1c(CCCO)nc2ccccc21)N1CCc2ccccc21	-5	96*	99
SMILES	Mtb MenB inh	Mtb MbtI inh	PV pol inh
CC(C)(C)OC(=O)NCc1cccs1	33*	6	102
CCc1ccc(CC(=S)N2CCOCC2)cc1	-18	4	104
O=C(O)CCSc1n[nH]c(=S)s1	-18	64	97
CCOC(=O)c1c(NC(=O)c2ccccc2)sc2c1CCCC2	x	8	102
N#CS/C=C/C(=O)c1ccccc1	-51	100*	96
[N-]=[N+]=c1c(=O)ccc2c(=O)c3ccccc3c(=O)c1=2	-45	-3	82*
O=C(O)C1CCCN(S(=O)(=O)Cc2ccccc2)C1 (stereo not given)	18	-6	102
CCOc1ccc(C(=O)c2ccccc2C(=O)O)cc1OCC	6	9	47*
COc1ccc(Cl)cc1NC(=O)CCn1c(=O)oc2ccccc21	x	x	104
O=C(CO/N=C/c1ccco1)NCc1ccccc1	8	51*	110
O=S(N=C(c1ccccc1)c1ccccc1)c1ccccc1 (stereo not given)	-21	68*	101
O=C1CN(c2ccccc2)C(=O)C1C(=O)Nc1ccccc1 (stereo not given)	7	71	100
O=C(CSc1nnc(SCC(=O)N2CCCC2)s1)N1CCCC1	13	91*	103
Cc1c(C(=O)Nc2ccc(S(=O)(=O)N3CCCCC3C)cc2)oc2ccccc12 (stereo not given)	-31	57	102
CN1CCN(C(=O)CSc2nc(-c3ccc(F)cc3)cc(C(F)(F)F)c2C#N)CC1	10	-14	101
N/C(Cc1nc2ccccc2[nH]1)=N\O	44*	-3	106
CC(C)Nc1nc(NC(C)C)nc(N(C)C(N)=O)n1	4	x	102
c1ccc(-c2nc(NC3CCCCC3)s[n+]2-c2ccccc2)cc1	x	91*	100
Cc1cccc(NC(=S)N2CCCCC2C(N)=O)c1 (stereo not given)	5	58*	97
CCS(=O)(=O)c1ccc2oc(Nc3cc(C)cc(C)c3)nc2c1	-13	14	103
Cc1cc(C)c(C#N)c(Cl)n1	-32	-2	101
Cc1ccc(Oc2ccc(C(=O)O)cc2)cc1C	-48	-15	100
CC(C)NC(=O)CCCn1c(=O)c2cccn2c2ccccc21	-16	-3	96
O=C1CSc2sc(=S)sc2S1	-121	47	88*

Screening data: PubChem BioAssay, ICCB-Longwood Screening Facility, Harvard Medical School
